Results from the supplement of paper PMC9492666.
Structures can show the parent of a compound that is named as a salt.

Test system: HCC1937
Experiment: relative cell viability, compound + erastin, vs DMSO (fraction of DMSO control); higher = less growth inhibition
Details: 72 h
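Further: viability read by CCK-8 kit in 96-well plates, part of a combination screen pairing lipid-metabolism-targeting compounds with erastin.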

Question: With `Cc1ccc(/C=C2\SC(=S)N(CCCCCC(=O)Nc3ccc(C(=O)O)c(O)c3)C2=O)cc1` + CCOc1ccccc1-n1c(C(C)N2CCN(C(=O)COc3ccc(Cl)cc3)CC2)nc2ccccc2c1=O [erastin] as the molecule, how does the relative cell viability read?
Answer: 0.715

Question: Which relative cell viability does the source give for `CN(C)CCOC(=O)COc1ccc(Cl)cc1` [Meclofenoxate hydrochloride] + CCOc1ccccc1-n1c(C(C)N2CCN(C(=O)COc3ccc(Cl)cc3)CC2)nc2ccccc2c1=O [erastin] here?
Answer: 0.693

Question: With `CN(CCOc1ccc(CC2SC(=O)NC2=O)cc1)c1ccccn1` (configuration not stated) [Rosiglitazone HCl] + CCOc1ccccc1-n1c(C(C)N2CCN(C(=O)COc3ccc(Cl)cc3)CC2)nc2ccccc2c1=O [erastin] as the molecule, how does the relative cell viability read?
Answer: 0.619

Question: `CC(C)[C@H]1CC[C@H](C(=O)N[C@H](Cc2ccccc2)C(=O)O)CC1` [Nateglinide] + CCOc1ccccc1-n1c(C(C)N2CCN(C(=O)COc3ccc(Cl)cc3)CC2)nc2ccccc2c1=O [erastin] was tested. Which relative cell viability did it give?
Answer: 0.666

Question: Which relative cell viability does the source give for `COCCNC(=O)Nc1ccc2nc(-c3cccs3)c(-c3cccs3)nc2c1` [Ac-CoA Synthase Inhibitor1] + CCOc1ccccc1-n1c(C(C)N2CCN(C(=O)COc3ccc(Cl)cc3)CC2)nc2ccccc2c1=O [erastin] here?
Answer: 0.597

Question: How did the relative cell viability turn out when `COc1ccc(-c2coc3cc(OC)ccc3c2=O)cc1` [4',7-Dimethoxyisoflavone] + CCOc1ccccc1-n1c(C(C)N2CCN(C(=O)COc3ccc(Cl)cc3)CC2)nc2ccccc2c1=O [erastin] was run?
Answer: 0.313

Question: With `O=C(O)c1cc(F)c2nc(N3[C@@H]4CC[C@H]3C[C@@H](OCc3c(-c5ccccc5OC(F)(F)F)noc3C3CC3)C4)sc2c1` [Tropifexor] + CCOc1ccccc1-n1c(C(C)N2CCN(C(=O)COc3ccc(Cl)cc3)CC2)nc2ccccc2c1=O [erastin] as the molecule, how does the relative cell viability read?
Answer: 0.658

Question: For `COP(=O)(OC)OC(c1ccc(Cl)cc1)P(=O)(OC)OC` (configuration not stated) [Mifobate] + CCOc1ccccc1-n1c(C(C)N2CCN(C(=O)COc3ccc(Cl)cc3)CC2)nc2ccccc2c1=O [erastin], which relative cell viability is on record?
Answer: 0.875

Question: With `C=CC[S+]([O-])C[C@H](N)C(=O)O` (some centres not stated) [Alliin] + CCOc1ccccc1-n1c(C(C)N2CCN(C(=O)COc3ccc(Cl)cc3)CC2)nc2ccccc2c1=O [erastin] as the molecule, how does the relative cell viability read?
Answer: 0.864

Question: How did the relative cell viability turn out when `Nc1cccc(S(=O)(=O)N2CCCN(S(=O)(=O)c3ccc4c(c3)OCCO4)CC2)c1` + CCOc1ccccc1-n1c(C(C)N2CCN(C(=O)COc3ccc(Cl)cc3)CC2)nc2ccccc2c1=O [erastin] was run?
Answer: 0.817

Question: For `COc1cccc(CNc2ccc(S(=O)(=O)Nc3nc4ccccc4s3)cc2)c1O` + CCOc1ccccc1-n1c(C(C)N2CCN(C(=O)COc3ccc(Cl)cc3)CC2)nc2ccccc2c1=O [erastin], which relative cell viability is on record?
Answer: 0.639

Question: `O=C(O)c1cccnc1Nc1cccc(C(F)(F)F)c1` [Niflumic acid] + CCOc1ccccc1-n1c(C(C)N2CCN(C(=O)COc3ccc(Cl)cc3)CC2)nc2ccccc2c1=O [erastin] was tested. Which relative cell viability did it give?
Answer: 0.771
